Experimental findings from PubChem BioAssay (NCATS) are described below.

The structures appear in SMILES notation. Records with an inconclusive call do not appear. Where a call stands in place of a potency, no number is given. The source made the active and inactive calls. Calls follow the shape of the dose curve; as a rule, active = well fitted cell-killing curve with a large enough effect; inconclusive = small, poorly fitted or top-dose-only effect, or effect the other way; inactive = flat fitted curve, though single readings scatter. *1 amine or outer side, *2 acyl side, *3 side chain or, on linkers, in order; H or OH if unused. Where a SMILES comes first, the peptide text is derived from it. [ ]: non-standard residue; d: D form. ξ: configuration not given here. X5 = CC(CC(O[*:1])C(=O)[*:2])C(=O)O; ξLac(3-iPr) = CC(C)CC(O)C(=O)O; NMeV = CN[CH](C(=O)O)C(C)C; NMeA = CN[CH](C)C(=O)O; βAla = NCCC(=O)O
Potency is read from the fitted curve at half-maximal effect.

In the assay the test system is HeLa. As to the kind of experiment: Primary qHTS to identify gynecologic anti-cancer compounds using libraries of approved drugs and bioactive compounds (AID 1345084). Also: nearly all actives have a fitted effect of over 55% in size. The conditions noted are these: Gynecologic cancer cell panel viability, ATPlite luminescence, 48 h; series mostly up to 57.5 µM. The source says: National Center for Advancing Translational Sciences [NCATS] Assay Overview: Chemotherapeutic drug responses vary from cancer to cancer and from patient to patient. These variations could be caused by a number of factors including patient genomic background, tumor mutations, tumor heterogeneity, and aspects of drug treatment. Chemotherapeutic drug resistance is also a common issue and can lead to ineffective treatment and patient death. Here we have profiled the cell killing effects of thousands of compounds to characterize the responses in three gynecological cancers, identify cancer-selective compounds, and understand the diversity of responses to these compounds from pan-cancer suppressors to single cell line selective compounds. In this assay, we screened a 7,914 compound drug library that included approved drug and bioactive compounds in six ovarian, three cervical, and […] placental cancer cell lines using the ATPlite assay for cell viability. […] The cervical cancer cell lines included HeLa, Ca Ski, and C-33 A. The placental cancer cell lines included JEG-3. HEK 293T cells were used as the control cell line to determine the selectivity index. ATPlite is a luminescence based assay reliant on the conversion of a luciferase substrate to light in the presence of ATP. As a cytotoxic compound will suppress growth and decrease the number of cells, the concentration of ATP will decrease, and less light signal will be detected in the well.
Assay Protocol Summary: 1,000 cells in 4 uL of media were dispensed into white, solid bottom 1536-well plates using a Multidrop Combi (Thermo Scientific). The Assay plates were incubated for 16 hours at 37 C with 5% CO2 in assay plates, followed by the addition of 23 nL of DMSO or drug dissolved in DMSO. Each compound was assayed in five concentrations (0.092, 0.46, 2.3, 11.5, and 57.5 uM), using the automated Wako 1536 Pin Tool workstation and incubated at 37 C with 5% CO2 48 hours. 4 uL of ATPlite, the ATP monitoring reagent, was then added to the each well of the assay plates using the Multidrop Combi reagent dispenser followed by incubation for 15 minutes at room temperature. The resulting luminescence was measured using the ViewLux plate reader.
Background: Quantitative high-throughput screening tests each substance at several concentrations.
For `CC1(C)C(=O)N(c2ccc(C#N)c(C(F)(F)F)c2)C(=S)N1c1ccc(C(N)=O)c(F)c1`, the Potency entry was “inactive”. The result for `COc1cc2c(cc1O)C1(C)CCC(O)C(C)(C)C1CC2=O` (stereo not given) reads “inactive”; that for `CN(C)c1cc2c(cc1Sc1nc3c(N)nccc3n1CCNCC(C)(C)C)OCO2`, “inactive”; that for `C[C@]12CC[C@@H](O[C@@H]3O[C@H](CO)[C@@H](O)[C@H](O)[C@H]3O)C[C@@]1(O)CCC1C2CC[C@]2(C)[C@@H](C3=CC(=O)OC3)CC[C@]12O` (stereo not given in full), 398 nM (active). Then `CCC1(O)CCC2C3CCC4=CC(=O)CCC4C3CCC21CC` (stereo not given), with “inactive”. Regarding `C[C@@]1(CO)[C@H](O)CC[C@@]2(C)[C@H]1CC[C@H]1C[C@@H]3C[C@@]12CC[C@]3(O)CO`, the Potency result was “inactive”. Consider `Cc1c(Cl)c(OCC(=O)N2CCN(C)CC2)nc2sc(C(=O)NC3CC3)c(N)c12`, for which the Potency entry is “inactive”. The result for `CC1=CC2OC3[C@H](O)C[C@@](C)([C@]34CO4)[C@@]2(CO)[C@H](O)C1=O` (stereo not given in full) reads 25100 nM (active). The result for `CN1C2CCC1CC(OC(=O)N1Cc3ccccc3NC1=O)C2` (stereo not given) reads “inactive”; that for `COc1cccc(NCC(F)Cn2c3ccc(Br)cc3c3cc(Br)ccc32)c1` (stereo not given), “inactive”; that for `Clc1ccc([C@]23CNC[C@H]2C3)cc1Cl`, “inactive”.

In the case of `C=C(C)[C@@]12O[C@@H]1[C@@]1(C)C(=C[C@H]2O)CC[C@@H](O)[C@@H]1C`, the Potency result is “inactive”. The result for `CC(=O)O[C@H]1CC[C@H]2[C@@H]3CC[C@H]4CC(=O)C=C(C)[C@]4(C)[C@H]3CC[C@]12C` reads “inactive”; that for `CCOC(=O)c1ccc(-c2ccc(OC(=O)N(C)Cc3cccc(-c4ccncc4)c3)cc2)cc1`, “inactive”. Then `C[C@@H]1CN(Cc2ccc(F)cc2)CCN1C(=O)COc1ccc(Cl)cc1NC(N)=O`, with “inactive”; and `CCOC(=O)C1(CCc2ccccc2)CCN(Cc2ccc(NC(C)=O)cc2)CC1`, with “inactive”; and `Cc1[nH]c2ccc(Cl)cc2c1CCN(C)C`, with “inactive”. Then `C[C@@H]1[C@H](O)[C@@H](C)/C=C/C=C/CC/C=C/C=C/C=C/C=C/[C@H](O[C@H]2O[C@@H](C)[C@H](O)[C@@H](N)[C@H]2O)C[C@@H]2O[C@](O)(C[C@@H](O)[C@H](O)CC[C@@H](O)C[C@@H](O)C[C@@H](O)CC(=O)O[C@H]1C)C[C@H](O)[C@H]2C(=O)O`, with “inactive”; and `c1ccc(C2(c3ccccc3)OC[C@@H]([C@H]3CCCCN3)O2)cc1`, with “inactive”; and `CC(=O)O[C@H]1C[C@@H](C)O[C@H]2O[C@@H]3CC4CC[C@@H]5C(CC[C@]6(C)[C@@H](C7=CC(=O)OC7)CC[C@]56O)[C@@]4(C=O)C[C@H]3O[C@]21O` (stereo not given in full), with 126 nM (active). As for `O=C(N[C@H]1CN2CCC1CC2)c1cc2cccc(Cl)c2s1`, the Potency result was “inactive”. The result for `CO[C@H]1C[C@H](O[C@H]2CC[C@]3(C=O)[C@H]4CC[C@]5(C)[C@@H](C6=CC(=O)OC6)CC[C@]5(O)[C@@H]4CC[C@]3(O)C2)O[C@H](C)[C@H]1O` reads 141 nM (active); that for `C=C1C(=O)CC2OC2(C)CC2OC(=O)C(=C)C2C(O)C1OC(=O)/C(C)=C\C` (stereo not given), “inactive”; that for `CC[C@@H]1C[C@H]2CC[C@H](O2)[C@H](C)C(=O)O[C@@H](C)C[C@@H]2CC[C@@H](O2)[C@@H](C)C(=O)O[C@H](C)C[C@H]2CC[C@H](O2)[C@H](C)C(=O)O[C@@H](C)C[C@@H]2CC[C@@H](O2)[C@@H](C)C(=O)O1`, 562 nM (active). The result for `CN(C(=O)C(c1ccccc1)c1ccccc1)[C@H](CN1CC[C@H](O)C1)c1ccccc1` reads “inactive”.

For `CCC(C)C1NC(=O)C2CCCN2C(=O)C(CC(C)C(=O)O)OC(=O)CCNC(=O)C(C)N(C)C(=O)C(C(C)C)N(C)C1=O` (stereo not given) (cyclo([X5]PI[NMeV][NMeA][βAla]); configuration not given here), the Potency result is “inactive”. Consider `O=C1CN=C(c2ccccc2Cl)c2cc(Br)ccc2N1`, for which the Potency result is “inactive”. The result for `N#Cc1ccc(N2CCN(C(=O)COc3ccc4[nH]cc(CCN)c4c3)CC2)cc1` reads “inactive”; that for `NC(=O)c1ncn2c1CN=C(c1ccccc1Br)c1cc(F)ccc1-2`, “inactive”. Then `CN1CCc2cc3c(cc2[C@H]1[C@@H]1OC(=O)c2c1ccc1c2OCO1)OCO3`, with “inactive”; and `Cc1c(N[C@@H](c2nnc(-c3ccc(C#N)cc3)o2)[C@H](C)O)ccc(C#N)c1Cl`, with “inactive”. Then `CN1C[C@@H]2CN(c3ccc(-c4ccccc4)nn3)C[C@@H]2C1`, with “inactive”.

Turning to `OCc1nnc2n1-c1ccc(Cl)cc1C(c1ccccc1Cl)=NC2`, the Potency entry is “inactive”. Consider `C/C=C(/C)C1C=CC2CC(C)CC(C)C2C1/C(O)=C1\C(=O)NC(CC(C)(O)C(=O)O)C1=O` (stereo not given), for which the Potency result was “inactive”. The result for `CCC(C)C1NC(=O)C2CCCN2C(=O)C(CC(C)C)OC(=O)CCNC(=O)C(C)N(C)C(=O)C(C(C)C)N(C)C1=O` (stereo not given) (cyclo([ξLac(3-iPr)]PI[NMeV][NMeA][βAla]); configuration not given here) reads “inactive”; that for `CC(=O)OC[C@]12[C@H](OC(C)=O)C(=O)[C@@H]3[C@@H](O)[C@@]14O[C@@]3(C)COC(=O)c1cccnc1[C@@H](C)[C@H](C)C(=O)O[C@@H]([C@H](OC(C)=O)[C@@H]2OC(C)=O)[C@]4(C)O`, “inactive”; that for `CC(C)(C)[C@]1(O)C[C@@H]2OC(=O)C[C@@]23C(=O)O[C@@H]2OC(=O)[C@@H](O)[C@]213`, “inactive”. Then `O=C(NCCN1CCC2(CC1)C(=O)NCN2c1cccc(F)c1)c1ccc(F)c(F)c1`, with “inactive”; and `CCC1CC2CN3CCc4c([nH]c5ccccc45)C(C(=O)OC)(C2)C13` (stereo not given), with “inactive”; and `C#CC1(O)CCC2C3CCC4=CC(=O)CCC4=C3C=CC21C` (stereo not given), with 1120 nM (active).
